Data from publication PMC4336329 (PLoS ONE, 2015).
Hit rate of the full screen: of about 310,000 compounds, about 14,000 (4.5%) showed an effect of 50% or more. Effects have a minus sign here. For the sample, strong results were picked, then their nearest neighbours and some compounds at random.

target: human ether-à-go-go-related gene (hERG) potassium channel (human, UniProt Q12809); assay: primary screen, population patch clamp on CHO cells stably expressing hERG; higher = less effect of the substance
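Note: peak tail current of the secondary pulse compared with the same well before compound.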

Chain of human ether-à-go-go-related gene (hERG) potassium channel (Q12809 whole entry, looked up): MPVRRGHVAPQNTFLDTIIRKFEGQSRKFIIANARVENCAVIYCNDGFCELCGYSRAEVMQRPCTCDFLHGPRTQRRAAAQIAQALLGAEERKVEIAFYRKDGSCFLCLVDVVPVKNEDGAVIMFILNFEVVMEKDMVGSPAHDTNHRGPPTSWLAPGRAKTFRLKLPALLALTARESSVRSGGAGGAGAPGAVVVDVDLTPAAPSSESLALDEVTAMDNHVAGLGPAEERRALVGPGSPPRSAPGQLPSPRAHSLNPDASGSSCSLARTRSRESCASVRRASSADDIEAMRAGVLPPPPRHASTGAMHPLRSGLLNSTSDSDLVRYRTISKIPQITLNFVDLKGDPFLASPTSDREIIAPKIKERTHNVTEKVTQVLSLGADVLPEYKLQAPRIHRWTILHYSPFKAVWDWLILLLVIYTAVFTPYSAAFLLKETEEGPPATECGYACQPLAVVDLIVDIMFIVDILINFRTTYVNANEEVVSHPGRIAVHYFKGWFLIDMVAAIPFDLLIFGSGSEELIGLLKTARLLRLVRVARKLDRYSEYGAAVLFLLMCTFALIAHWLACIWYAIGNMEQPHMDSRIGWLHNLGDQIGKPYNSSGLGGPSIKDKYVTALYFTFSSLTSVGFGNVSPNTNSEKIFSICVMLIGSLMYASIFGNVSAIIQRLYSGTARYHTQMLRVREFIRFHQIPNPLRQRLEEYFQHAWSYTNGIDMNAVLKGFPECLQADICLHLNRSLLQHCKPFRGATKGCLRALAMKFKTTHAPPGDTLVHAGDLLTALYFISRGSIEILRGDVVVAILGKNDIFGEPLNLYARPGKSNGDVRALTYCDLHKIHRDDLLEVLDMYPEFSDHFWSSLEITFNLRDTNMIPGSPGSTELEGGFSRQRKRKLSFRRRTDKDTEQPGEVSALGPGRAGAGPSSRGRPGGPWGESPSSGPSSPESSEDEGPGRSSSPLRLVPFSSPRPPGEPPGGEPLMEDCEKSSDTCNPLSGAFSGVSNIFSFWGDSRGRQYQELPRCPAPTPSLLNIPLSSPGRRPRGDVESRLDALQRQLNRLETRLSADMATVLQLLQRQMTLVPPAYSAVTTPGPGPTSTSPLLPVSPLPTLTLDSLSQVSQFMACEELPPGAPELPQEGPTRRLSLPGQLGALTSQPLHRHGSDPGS

SMILES	hERG current change (%, negative = inhibition) at 10uM [%]
Cc1ccc(NC(=S)N(CCCN2CCC(C)CC2)Cc2ccco2)cc1C	-70.3
Cc1nc(-n2nnc3ccccc32)c2c3c(sc2n1)CCCC3	-50.1
COc1ccccc1C(=O)N1CCN(Cc2nc3cc([N+](=O)[O-])ccc3n2C)CC1	-67.6
O=C(ON=C1CCN(c2ccc([N+](=O)[O-])cc2)CC1)c1ccccc1	-47.5
COc1cc2c(cc1OC)C(c1cccs1)N(C(=O)C(C)C)CC2 (centres unmarked)	-19.2
COc1cccc2[nH]c3c(N4CCc5ccccc5C4)ncnc3c12	4.69
O=C(C1=C[C@@H](c2ccc3c(c2)OCO3)C[C@@H](OCCCCO)O1)N1CCOCC1	7.64
CC(C)[C@H](NC(=O)N1c2ccccc2NC(=O)[C@@H]1C(C)C)C(=O)N[C@@H](Cc1c[nH]c2ccccc12)C(=O)O	3.11
CCOC(=O)N1CCC(NS(=O)(=O)c2cc3c(cc2C)NC(=O)CO3)CC1	-7.84
CC1CCCN(C(=O)COC(=O)CNC(=O)c2ccc(Br)cc2)C1 (centres unmarked)	-8.3
CCN1C(=O)/C(=C/C=C2\C=CN(CC)c3ccccc32)SC1=S	-4.57
Cc1cc(C(=O)Nc2ccc3ccccc3c2)c(C)o1	6.68
CN1CCN(CCCNC(=O)c2ccc3c(=O)n(CCc4ccccc4)c(=O)[nH]c3c2)CC1	15.3
O=C(c1cnn2c(C(F)(F)F)cc(-c3cccs3)nc12)N1CCOCC1	-5.7
Cc1ccc(-n2cc(CN3CCNC(=O)CC3)c(-c3ccc(F)cc3)n2)cc1	-35.4
CN(C)c1cc(-c2ccc(Cl)cc2Cl)oc(=O)c1Cl	0.166
Cn1c(=O)c2c(nc(OCc3cccnc3)n2Cc2ccccc2)n(C)c1=O	-32.8
CCCn1c(CN2CCN(C(=O)OCC)CC2)nc2cc(NC(C)=O)ccc21	12.8
Cc1c(NC(=O)COc2ccccc2Cl)c(=O)n(-c2ccccc2)n1C	-4.59
CC1CN(c2ccc([N+](=O)[O-])cc2C(=O)N2CCOCC2)CC(C)N1 (centres unmarked)	-9.17
Cc1nn(Cc2ccc(Cl)c(Cl)c2)c(C)c1NC(=O)c1cc(-c2ccc3c(c2)OCO3)on1	6.42
COC(=O)C(Sc1nc(C)cc(C)c1C#N)c1ccccc1 (centres unmarked)	-10.6

SMILES	hERG current change (%, negative = inhibition) at 10uM [%]
Cc1nn(CC(=O)NCCCN2CCC(Cc3ccccc3)CC2)c(=O)c2cc(-c3ccccc3)nn12	-77
CN1CCN(NS(=O)(=O)c2ccc(Cl)cc2)CC1	19.4
O=c1c2ccccc2nc(SCCN2CCOCC2)n1CCc1ccccc1	-15.4
O=C(CCN1CCN(c2ccccc2)CC1)NNC(=O)Cc1ccccc1Cl	5.76
CC(=O)c1ccc(N2CCN(CC(O)COC(c3ccccc3)c3ccccc3)CC2)cc1 (centres unmarked)	-66.5
COc1ccc(/C=N/NC(=O)CNc2ccc(Br)cc2)c(C(=O)O)c1OC	13.9
O=C(NCc1ccc(Cl)cc1)C1C2C=CC3(CN(Cc4cccnc4)C(=O)C13)O2 (centres unmarked)	-7.1
O=C(O)CC(NC(=O)C(c1ccccc1)c1ccccc1)c1cccc([N+](=O)[O-])c1 (centres unmarked)	2.05
C=CCN(c1ccc(C(=O)N(CC)CC)cc1)S(C)(=O)=O	-4.12
COc1ccc(C(=O)N/C(=C\c2ccccc2)C(=O)NCc2cccnc2)cc1	-70.8
CN1CCN(C(=O)/C(=C\c2cccs2)NC(=O)c2ccco2)CC1	-67.4
COC(=O)c1ccccc1NC(=O)CSc1nnc(-c2cccnc2)o1	-6.93
CCN(C(=O)CN1C(=O)NC(c2ccccc2)(c2ccc(C)c(C)c2)C1=O)C1CCCCC1 (centres unmarked)	-33.3
CCN(CC)C(=O)C1CCCN(c2ccc([N+](=O)[O-])cc2)C1 (centres unmarked)	-52.2
Cc1cc(C)cc(Oc2ccc(-c3nnc(-c4ccccc4)o3)cc2[N+](=O)[O-])c1	7.94
Cc1ccc(N(Cc2ccccc2)C(=O)c2cc(S(=O)(=O)N3CCOCC3)ccc2F)cc1	-10.2
COc1ccc(CN2CCN(S(=O)(=O)c3ccc(NC(C)=O)cc3)CC2)cc1.O=C(O)C(=O)O	-29.4
CCN(c1ccccc1)S(=O)(=O)c1cccc(C(=O)N(C)CCOc2ccccc2)c1	-3.95
COc1ccccc1CN(C)C(=O)c1cc(C)nc2ccccc12	-65.1
CC(=O)NC(Nc1nc2c(s1)CCCC2)(C(F)(F)F)C(F)(F)F	23.8
CCN1C(=O)C(CC(=O)Nc2ccc(OC)cc2)N(CCN2CCOCC2)C1=S (centres unmarked)	-4.13
CCC1CCc2sc(C(=O)NCC(c3ccccc3OC)N3CCCC3)cc2C1 (centres unmarked)	-63.6
